In the supplement of paper PMC6555819:

Each sequence was assayed on VDR:RXRa (NR concentration 270 nM, RXRa partner concentration 90 nM) (assay: PBM binding z-score (relative to random genomic background probes); higher = stronger binding; sequences stand for … in GC…GCGATTGACAGCGTAGAATGAAGG).
Protocol: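 Protein-binding microarray (Agilent 4x180K custom design, double-stranded 60-nt probes: 5' GC cap, 34-nt variable region, 24-nt constant primer region; full probe sequence given). Purified or IVT nuclear receptor:RXRα heterodimers (3:1 NR:RXRα, mostly 270:90 nM) or homodimers were incubated for 1 h in PBS with 2% milk and no ligand, then detected with Alexa488 antibodies. Fluorescence from o1-orientation probes (~5 replicates averaged) was converted to z-scores against 500 random hg19 background probes. Variable regions are seed direct-repeat (DR0–DR5) sites, all their single-nucleotide variants and half-site ablations.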

Row | Sequence | PBM binding z-score
1 | CAGCCTAGGTCAGTGCCAGTATAGGAGGAACGTT | -0.0475
2 | CCAGACAGGTGAAAGGCAACTCAGTCTGGTACGC | -0.108
3 | AGCATGAGGTTAAGATCAGGGAAACAGAATACAT | 1.36
4 | CAAACTAGGTCAATAGGTCAAAGTCCGCTTCCCG | 4.64
5 | CCGACTGAGGCATAAGGTTACCATAAGCCAGCCC | 0.114
6 | CGAACGAGGGCATGTGTTGATAGCAAATGCCGAT | 0.931
7 | CCGACTGGGGCATAAGGTTACCTTAAGCCAGCCC | 0.0606
8 | GTACCAAGGTGAATAGGTAGTTGATGAGTAGGCG | -0.15
9 | CTCGAAAGGTCGGTGGAGGTGAGTATACGGATAA | 1.79
10 | ATCTCTAGGTAAAAGTTCGGTGAATCCCGAGGAT | 0.449
11 | CCAGACAGGTTAGAAGGTAACTCAGCCTCGATTA | 0.114
12 | ATCGAAAGGTCGACAAGGTGAGTATACACCGTTT | 4.61
13 | TCGGACAGGTGAAGGTAACTCAGGTACGCAGTCG | 0.531
14 | TAGCCTAGGTCATTCAGGGGCCAGTAAAGAAAGC | 3.21
15 | CGTTACGGGTCACGAGGTTATAGCACGACGAGCG | 5.35
16 | CTACCTAGGTGAACAAGGTCGTTGATTACTATTC | 5.37
17 | GTACCAAGGTGAATACGTCGTTGATGAGTAGGCG | -0.262
18 | ACCGAAAGGTCGTGAGGTGAGTATACAGAAAGGC | 3.62
19 | CAGCCTAGGTCAGGGTCAGTATAGGAGGAACGTT | 2.7
20 | ACACCAAGGTGATCGTGAGGTCGTTGATACTAAC | 3.21

Row | Sequence | PBM binding z-score
21 | TCATATAGGTAAAACGTGAAAGTCGGTGTGGTAA | 0.783
22 | ATCTCTAGGTAAAGATGGTTCAGTGAATGCAAAT | 0.607
23 | TGAAAGAGGTTAAAGATCAGGGAACGTGGCGTCG | 1.82
24 | GCTGCTAGGTCAAATGATGGTCAGCTAAAGCTCG | 1.96
25 | CCTTACGGGTCACGAGGTTATTGCACGACGAGCG | 5.3
26 | CGTCCAAGGTGAAGGTCAGTGAAAGAGACTCGAA | 0.859
27 | CTCGAAAGGTCGGGCTCAGGTGAGTATACCAAAC | 1.5
28 | CGTCCAAGCTCATAGGAGGTCAGTGAAGACAGAT | 1.69
29 | ACTATTAGTTGACTTAGGGCAACAGATACGACGC | 0.323
30 | GGTACAGGGTCAGCTAGAGGCCAGAGTATGGAAA | 3.29
31 | ACTAGCAGGCCAAGTTTGGGTCACGCAAACAAAG | 1.36
32 | ACTCGGAGGACAAAGGTCAGATCTACGCCAGTGA | 3.49
33 | ATATATAGGTTAAGGGTCATTCAGGTTGGTTCGC | 6.11
34 | CCTTACGGGTCACTGACACGTTATAGCATTTGGA | 3.23
35 | ACACACAGGTGATGAAGGTAACTCAGGCTATCAT | 0.511
36 | CGAACTAGGTCATCCAGGACAGTGCATACATTGA | 4.69
37 | TCATTTAGGTAAAGGTGAAAGTCGAACGATATGA | 1.23
38 | TCATATAGGTAATACAGGTGAACGTCGGCATCTA | 1.18
39 | CCAGACAGGTGAAAGATAACTCAGTCTGGTACGC | 0.17
40 | TCTATTTGGTCAAAGGTCACACACTCGAAATGCG | 5.41
